Source: PubChem BioAssay
Activity calls are given as the source filed them. How the calls were made is not given here.

Target: Pantothenate synthetase (Mycobacterium tuberculosis (strain ATCC 25618 / H37Rv)) (UniProt P9WIL5)
Experiment: Coupled enzyme confirmation of inhibitors against recombinant Mtb PanC (AID 375);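 further: 0% = full reaction with vehicle and 100% = no enzyme background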
Settings: coupled enzyme assay; at 10 µM, active compounds read high

Pantothenate synthetase (Mycobacterium tuberculosis (strain ATCC 25618 / H37Rv)), sequence (P9WIL5 whole entry, looked up): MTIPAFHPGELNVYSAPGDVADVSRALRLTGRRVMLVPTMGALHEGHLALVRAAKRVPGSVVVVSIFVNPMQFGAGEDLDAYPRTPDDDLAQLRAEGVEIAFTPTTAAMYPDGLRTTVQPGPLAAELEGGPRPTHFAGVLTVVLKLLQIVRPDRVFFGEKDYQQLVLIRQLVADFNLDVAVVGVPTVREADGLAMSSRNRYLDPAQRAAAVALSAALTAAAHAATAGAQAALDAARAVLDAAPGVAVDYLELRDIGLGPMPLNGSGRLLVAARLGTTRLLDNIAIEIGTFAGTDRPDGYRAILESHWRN

Compound | inhibition
CCOc1ccccc1N1Cc2cc(C)c(C)cc2C1 | 0% (inactive)
CC1C/C=C/C=C/C=C/C=C/C(O[C@@H]2O[C@H](C)[C@@H](O)[C@H](N)[C@@H]2O)CC2OC(O)(CC(O)CC3OC3/C=C/C(=O)O1)CC(O)C2C(=O)O (some centres not stated) | 5% (inactive)
O=C1CSC(c2cn(-c3ccccc3)nc2-c2ccccc2)N1Cc1ccco1 (configuration not stated) | 4% (inactive)
O=C(c1ccc(Cl)c(F)c1F)N1CCCC1 | 3% (inactive)
COc1ccc(C)cc1S(=O)(=O)N(C)CC(=O)Nc1ccc2c(c1)OCCO2 | 2% (inactive)
Cc1ccc(C(=O)Nc2ccc3c(c2)OCO3)o1 | 0% (inactive)
C=CS(=O)(=O)c1ccc(Oc2ccc(S(=O)(=O)C=C)cc2)cc1 | 10% (inactive)
COc1ccccc1-c1nnc(SCC(=O)NC2CCCCC2)o1 | 0% (inactive)
CCOC(=O)CSc1nc2cccnc2n1-c1ccc(F)cc1 | 2% (inactive)
COC(=O)c1c(NC(=O)c2ccc(S(=O)(=O)N3CCOCC3)cc2)sc2c1CCN(C)C2 | 0% (inactive)
Cc1cc(C)n(C(C)n2nc(C)cc2C)n1 | 6% (inactive)
CC(C)N(C(=O)COC(=O)c1ccc(O)cc1)C(C)C | 1% (inactive)
COC(=O)c1sc(S(=O)(=O)Nc2ccc3cn[nH]c3c2)c(C(=O)OC)c1C | 0% (inactive)
COCCNC(=S)c1ccc(OC)cc1 | 5% (inactive)
CC1CCc2c(sc(N)c2C(N)=O)C1 (configuration not stated) | 0% (inactive)
COCc1nnc(NC(=O)CCCOc2ccccc2)s1 | 0% (inactive)
COc1cccc(-c2nnc(NC(=O)c3ccccc3Br)o2)c1 | 0% (inactive)
